{
  "source": "PubChem BioAssay (NCI)",
  "note": "This is part of a sample that, as a whole, favours compounds with a hit. Of some 79,000 tested, about 15% had one in any assay. Unmarked numbers belong to inactive results. Activity calls are given as the source filed them. Rule as the data show it: active = growth inhibition above about 70%; inactive = the rest.",
  "data": [
    {"assay": "NCI Yeast Anticancer Drug Screen. Data for the mgt1 strain (AID 153)", "conditions": "S. cerevisiae mgt1 mutant growth inhibition; at 33.0 µM; stronger effect = higher value", "summary_of_the_method": "(§1)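 Yeast mgt1 strain (DNA repair/cell-cycle alteration panel) exposed to compounds; growth inhibition measured relative to vehicle-treated controls.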", "values": [
      {"compound": "COc1ccc(/C=C2\\CCc3ccccc3C2=O)cc1OC", "growth inhibition": "67%"},
      {"compound": "O=Cc1ccccc1B(O)O", "growth inhibition": "99% (active)"},
      {"compound": "CC(=O)CC[N+](C)(C)C", "growth inhibition": "-21%"},
      {"compound": "O=C(O)[C@H]1[C@@H](C2CCCCC2)O[C@@H](C2CCCCC2)O[C@H]1C(F)(F)F", "growth inhibition": "-17%"},
      {"compound": "CCCCOc1ccc(Nc2c3ccccc3nc3ccccc23)cc1", "growth inhibition": "99% (active)"},
      {"compound": "N#C/C(=C1C=C/C(=N\\O)C(Cl)=C\\1)c1ccccc1", "growth inhibition": "5%"},
      {"compound": "COc1ccc(C(=O)OCCc2ccccc2)cc1", "growth inhibition": "-5%"},
      {"compound": "Cc1c2ccncc2c(C)c2c1oc1ccccc12", "growth inhibition": "61%"},
      {"compound": "CCCC#CCOC(=O)c1cc([N+](=O)[O-])cc([N+](=O)[O-])c1", "growth inhibition": "99% (active)"},
      {"compound": "Nc1nc(Nc2ccccc2)nc(Nc2ccccc2)n1", "growth inhibition": "2%"},
      {"compound": "COc1ccc(/C=C2\\S/C(=N/Nc3nc(-c4ccccc4)cs3)NC2=O)cc1OC", "growth inhibition": "97% (active)"},
      {"compound": "CC(O)CN1C(=O)c2cccc3cc([N+](=O)[O-])cc(c23)C1=O", "note": "(configuration not stated)", "growth inhibition": "15%"},
      {"compound": "Cn1c(COc2ccc(/C=N/NC(=O)CCC(=O)N/N=C/c3ccc(OCc4c[n+]5ccccc5n4C)cc3)cc2)c[n+]2ccccc12", "growth inhibition": "24%"},
      {"compound": "COC1=C(N=[N+]=[N-])C(=O)c2ncccc2C1=O", "growth inhibition": "81% (active)"},
      {"compound": "CCN(CC)c1ccc(N=Nc2cc(S(=O)(=O)O)ccc2O)c(O)c1", "growth inhibition": "9%"},
      {"compound": "O=C1C(C(O)(C(F)(F)F)C(F)(F)F)CCC1C(O)(C(F)(F)F)C(F)(F)F", "note": "(configuration not stated)", "growth inhibition": "9%"},
      {"compound": "CN(C)CCNC(=O)c1cccc2nc3c(ccc4ccccc43)nc12", "growth inhibition": "31%"},
      {"compound": "CCC(C)/C(C)=N/NC(N)=O", "note": "(configuration not stated)", "growth inhibition": "14%"},
      {"compound": "Nc1c([N+](=O)[O-])cc2c3c(cccc13)CC2", "growth inhibition": "22%"},
      {"compound": "CC1=Cc2ccc(C)cc2C(=O)C1=O", "growth inhibition": "100% (active)"},
      {"compound": "C=Cc1c(C)c(O)cc2c1-c1ccc(O)c(C)c1CC2", "growth inhibition": "98% (active)"},
      {"compound": "NCC(O)CSCc1ccc(Cl)cc1", "note": "(configuration not stated)", "growth inhibition": "0%"},
      {"compound": "C[n+]1c(-c2ccc(NC(=O)c3ccc(C(=O)Nc4ccc(-c5cn6ccccc6[n+]5C)cc4)cc3)cc2)cn2ccccc21", "growth inhibition": "85% (active)"},
      {"compound": "CNC(=O)OCc1c(COC(=O)NC)c(C)n(-c2ccc(Cl)c(Cl)c2)c1C", "growth inhibition": "98% (active)"},
      {"compound": "[O-]c1c2cc(-[n+]3c(-c4ccccc4)cc(-c4ccccc4)cc3-c3ccccc3)cc1COCCOCCOCCOCCOC2", "growth inhibition": "10%"},
      {"compound": "C[Si](C)(C)Cc1ccccc1C(=O)O", "growth inhibition": "15%"}
    ]},
    {"assay": "NCI Yeast Anticancer Drug Screen. Data for the mgt1 strain (AID 153)", "conditions": "S. cerevisiae mgt1 mutant growth inhibition; at 100.0 µM; stronger effect = higher value", "summary_of_the_method": "as §1", "values": [
      {"compound": "COc1ccc(/C=C2\\CCc3ccccc3C2=O)cc1OC", "growth inhibition": "89% (active)"},
      {"compound": "O=Cc1ccccc1B(O)O", "growth inhibition": "99% (active)"},
      {"compound": "CC(=O)CC[N+](C)(C)C", "growth inhibition": "-2%"},
      {"compound": "O=C(O)[C@H]1[C@@H](C2CCCCC2)O[C@@H](C2CCCCC2)O[C@H]1C(F)(F)F", "growth inhibition": "0%"},
      {"compound": "CCCCOc1ccc(Nc2c3ccccc3nc3ccccc23)cc1", "growth inhibition": "78% (active)"},
      {"compound": "N#C/C(=C1C=C/C(=N\\O)C(Cl)=C\\1)c1ccccc1", "growth inhibition": "10%"},
      {"compound": "COc1ccc(C(=O)OCCc2ccccc2)cc1", "growth inhibition": "-4%"},
      {"compound": "Cc1c2ccncc2c(C)c2c1oc1ccccc12", "growth inhibition": "98% (active)"},
      {"compound": "CCCC#CCOC(=O)c1cc([N+](=O)[O-])cc([N+](=O)[O-])c1", "growth inhibition": "99% (active)"},
      {"compound": "Nc1nc(Nc2ccccc2)nc(Nc2ccccc2)n1", "growth inhibition": "92% (active)"},
      {"compound": "COc1ccc(/C=C2\\S/C(=N/Nc3nc(-c4ccccc4)cs3)NC2=O)cc1OC", "growth inhibition": "93% (active)"},
      {"compound": "CC(O)CN1C(=O)c2cccc3cc([N+](=O)[O-])cc(c23)C1=O", "note": "(configuration not stated)", "growth inhibition": "23%"},
      {"compound": "Cn1c(COc2ccc(/C=N/NC(=O)CCC(=O)N/N=C/c3ccc(OCc4c[n+]5ccccc5n4C)cc3)cc2)c[n+]2ccccc12", "growth inhibition": "98% (active)"},
      {"compound": "COC1=C(N=[N+]=[N-])C(=O)c2ncccc2C1=O", "growth inhibition": "94% (active)"},
      {"compound": "CCN(CC)c1ccc(N=Nc2cc(S(=O)(=O)O)ccc2O)c(O)c1", "growth inhibition": "27%"},
      {"compound": "O=C1C(C(O)(C(F)(F)F)C(F)(F)F)CCC1C(O)(C(F)(F)F)C(F)(F)F", "note": "(configuration not stated)", "growth inhibition": "34%"},
      {"compound": "CN(C)CCNC(=O)c1cccc2nc3c(ccc4ccccc43)nc12", "growth inhibition": "99% (active)"},
      {"compound": "CCC(C)/C(C)=N/NC(N)=O", "note": "(configuration not stated)", "growth inhibition": "1%"},
      {"compound": "Nc1c([N+](=O)[O-])cc2c3c(cccc13)CC2", "growth inhibition": "39%"},
      {"compound": "CC1=Cc2ccc(C)cc2C(=O)C1=O", "growth inhibition": "99% (active)"},
      {"compound": "C=Cc1c(C)c(O)cc2c1-c1ccc(O)c(C)c1CC2", "growth inhibition": "99% (active)"},
      {"compound": "NCC(O)CSCc1ccc(Cl)cc1", "note": "(configuration not stated)", "growth inhibition": "7%"},
      {"compound": "C[n+]1c(-c2ccc(NC(=O)c3ccc(C(=O)Nc4ccc(-c5cn6ccccc6[n+]5C)cc4)cc3)cc2)cn2ccccc21", "growth inhibition": "92% (active)"},
      {"compound": "CNC(=O)OCc1c(COC(=O)NC)c(C)n(-c2ccc(Cl)c(Cl)c2)c1C", "growth inhibition": "99% (active)"},
      {"compound": "[O-]c1c2cc(-[n+]3c(-c4ccccc4)cc(-c4ccccc4)cc3-c3ccccc3)cc1COCCOCCOCCOCCOC2", "growth inhibition": "82% (active)"},
      {"compound": "C[Si](C)(C)Cc1ccccc1C(=O)O", "growth inhibition": "99% (active)"}
    ]}
  ]
}
